From PubChem BioAssay
Only some compounds are listed: those with a hit (about 6.8% of all), similar ones and a draw of the others.
Fluor 339 460: intrinsic fluorescence of library compounds, ex339/em460 – biochemical, MLSMR library, data from DPM-DC assay, artefact control, profiling panel | compound autofluorescence, ex339/em460 nm, NADH buffer; hits give high values; 1 = no-compound wells, NADH background | fluorescence fold increase at 10 µM | hit rate 5.5% among 65,000;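 active = at 10 µM, mean starting fluorescence two-fold or more over control wells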;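 also: signal is the first read of a kinetic run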
NADH coupling: inhibitors of enzymes used to reach an NAD/NADH endpoint. IC50, µM (doses to about 10 µM). coupled PK/LDH NADH assays, four targets. hit rate 0.02% among 65,000. AID 774;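 active = single-dose screening hits from any of four coupled enzyme assays that gave an IC50 when retested across doses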;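 also: the DPM-DC format reads NADH fluorescence rather than 340 nm absorbance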
PMK inhibit: S. pneumoniae PMK inhibition. purified PMK, PK/LDH-coupled NADH absorbance 340 nm. inhibition, % at 10 µM. hit rate 0.49% among 65,000;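 active = top-ranked compounds by inhibition in the single 10 µM screen, taking a fixed number of the strongest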
MK inhibit: blocks S. pneumoniae mevalonate kinase; purified MK, PK/LDH-coupled NADH absorbance 340 nm; inhibition, % at 10 µM; hit rate 0.48% among 65,000; AID 555;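 active = ranked among the strongest by inhibition in the single 10 µM screen, a fixed top-ranked set picked for dose follow-up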
Spn DPM-DC inh: S. pneumoniae DPM-DC inhibition; purified DPM-DC, PK/LDH coupled NADH fluorescence; calls only at 10 µM; hit rate 0.49% among 65,000; AID 556;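 active = the 320 compounds with the highest percent inhibition in the single-dose primary screen, excluding strongly autofluorescent ones, cut at about 32% in these data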;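 also: kinetic rate of NADH fluorescence loss reporting ADP formed by the decarboxylase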
Abs 340nm: absorbance at 340 nm. AID 708. compound absorbance at 340 nm, fold over control. fold change at 10 µM. 65,000 tested, under 10 active;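 active = at 10 µM dose, initial 340 nm absorbance at least 2 fold that of control wells; inactive = change under 2 fold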;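 also: initial absorbance extrapolated from kinetic A340 decline of NADH oxidation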
Of the large screens only hits and unclear results are named; the others gave an inactive call.

CCN(CC)Cc1c[nH]c2c(C(=O)OC)cccc12	Fluor 339 460 2.12 (not shown: Spn DPM-DC inh)
O=C(NC12CC3CC(CC(C3)C1)C2)c1ccccc1O	Fluor 339 460 2.2
Cc1cc(C)c2oc(-c3ccc(Cl)c(NC(=O)c4ccc(C#N)cc4F)c3)nc2c1	Fluor 339 460 4 (not shown: Spn DPM-DC inh)
COc1cc(C(=O)O)ccc1OC(C)=O	none
CCC(=O)Nc1c(C)cc(C)cc1Cl	none
O=C(CSc1nnc(COc2ccccc2)n1-c1ccccc1)c1cccs1	PMK inhibit 25
COc1ccc(Cn2c(N)c(C#N)c3nc4ccccc4nc32)cc1OC	none (not shown: Spn DPM-DC inh)
CCCc1nc2oc(C(=O)OCC)c(N)c2c2c1COC(C)(C)C2	Fluor 339 460 3.93 (not shown: Spn DPM-DC inh)
CC1=CC=CC2=NC(=O)CC(C)(C(=O)N(CC(=O)NC(C)C)C3CCCC3)N12 (configuration not stated)	Fluor 339 460 3 (not shown: Spn DPM-DC inh)
Cc1cccn2c(=O)c3cc(C#N)c(=N)n(Cc4ccncc4)c3nc12	none
CCOC(=O)c1cnn2c(C(F)(F)F)cc(-c3ccccc3)nc12	Fluor 339 460 2.2 (not shown: Spn DPM-DC inh)
O=S(=O)(c1ccc(S(=O)(=O)N2CCCC2)cc1)N1CCCCCC1	none
CCOC(=O)Cc1csc(-n2sc3ccccc3c2=O)n1	MK inhibit 67.0, Spn DPM-DC inh active
O=C(COC(=O)c1ccc(S(=O)(=O)N2CCCC2)cc1)NCc1ccccc1	none
Cc1cc(C)c2c(n1)nn1c(NCCOCCO)cc(C)nc21	Fluor 339 460 3.9 (not shown: Spn DPM-DC inh)
Cc1ccc(CCNC(=O)c2coc3nc4ccccc4nc23)cc1	Fluor 339 460 2.28
CCCCn1c(NC(=O)c2ccc(F)cc2)c(C#N)c2nc3ccccc3nc21	Fluor 339 460 5 (not shown: Spn DPM-DC inh)
O=C(CSc1n[nH]c(-c2ccc(S(=O)(=O)N3CCCCC3)cc2)n1)Nc1nccs1	Fluor 339 460 2.6
CCc1cc(=O)oc2c(C)c(O)c(CN3CCCCC3)cc12	Fluor 339 460 3.91 (not shown: Spn DPM-DC inh)
CCOC(=O)N1CCC(NC(=O)CSc2cc(=O)n(C)c3ccccc23)CC1	PMK inhibit 42, Spn DPM-DC inh active
N=c1c(C(=O)NCc2ccc3c(c2)OCO3)cc2c(=O)n3ccccc3nc2n1Cc1cccnc1	none
O=C(NC1CCCC1)c1cnn2c(C(F)(F)F)cc(-c3ccco3)nc12	Fluor 339 460 2.9
COc1ccc(-c2c(C)oc3c(CN4CCCCC4C)c(O)ccc3c2=O)cc1OC (configuration not stated)	Fluor 339 460 2.21 (not shown: Spn DPM-DC inh)
O=C(Nc1ccon1)c1cccc(C(F)(F)F)c1	none
CC1CCN(CCCNC(=O)c2n[nH]c(=O)c3ccccc23)CC1	none
Cn1cnc2c1c(=O)[nH]c(=O)n2C	none
NC(=O)CC12CC3CC(C1)CC(CC(N)=O)(C3)C2	none
COc1ccc(C(=O)N[C@H]2COC(C)(C)O[C@H]2c2ccccc2)cc1	none
CCn1c(=O)c(C(=O)Nc2nc3ccccc3[nH]2)c(O)c2ccccc21	Fluor 339 460 2.4
CCOC(=O)c1c(C)[nH]c(C(=O)COC(=O)CNC(=O)C2CCCCC2)c1C	none
COc1ccccc1NC(=O)CCC(=O)Nc1nnc(C(F)(F)F)s1	none
Cc1ccc2[nH]c3c(c2c1)CCC3=O	Fluor 339 460 3.7 (not shown: Spn DPM-DC inh)
CCOC(=O)C(C(=O)OCC)[C@@H]1CS(=O)(=O)C[C@H]1C(C(=O)OCC)C(=O)OCC	none
CC1CCCC(C)N1c1nnc(N)s1 (configuration not stated)	none
Brc1ccccc1-c1nnc(-c2cccnc2)o1	none
N#Cc1c2c(c(NCCCN3CCOCC3)n3c1nc1ccccc13)CCC2	Fluor 339 460 3.03
N#Cc1nc(-c2ccco2)oc1N1CCc2ccccc2C1	Fluor 339 460 3.8 (not shown: Spn DPM-DC inh)
N=c1c(C(=O)NCc2ccco2)cc2c(=O)n3ccccc3nc2n1CCc1ccccc1	Fluor 339 460 2.2 (not shown: Spn DPM-DC inh)
CN1CCN(C(=O)c2cnn3c(C(F)F)cc(C4CC4)nc23)CC1	none
Cc1ccc(C)c(N2CCN(CCCNC(=O)Cn3cc4c(n3)CCCCC4)CC2)c1	none
Cc1ccc(CSc2nc3c(c(=O)[nH]2)C(c2ccncc2)C2=C(CCCC2=O)N3)cc1 (configuration not stated)	Fluor 339 460 2.36 (not shown: Spn DPM-DC inh)
CCS(=O)(=O)N1CCC(C(=O)NCCc2ccc(C)cc2)CC1	none
CCOC(=O)c1ccc(N2CC(O)=C(c3nc4ccccc4c(=O)[nH]3)C2=N)cc1	Fluor 339 460 2.36 (not shown: Spn DPM-DC inh)
CC(=O)Nc1ccc(NC(=O)c2cc(C)nn2-c2ccccc2)cc1	none
CCc1cccc(CC)c1N(COC)C(=O)Cn1ccccc1=N	none
Cc1ccc(C(c2nnnn2CC2CCCO2)N2CCN(C(=O)c3ccco3)CC2)cc1 (configuration not stated)	PMK inhibit 32.0
C[C@@H]1C[C@H]2[C@@H]3CCC4=CC(=O)C=C[C@]4(C)[C@@]3(F)[C@@H](O)C[C@]2(C)[C@H]1C(=O)CO	none
COc1ccc(C2C=C(c3cccs3)Nc3nc(CCCO)nn32)cc1 (configuration not stated)	Fluor 339 460 3.9 (not shown: Spn DPM-DC inh)
c1ccc2c(-c3nc4ncccc4o3)cccc2c1	Fluor 339 460 3.77 (not shown: Spn DPM-DC inh)
Cn1c(=O)c2cc(S(=O)(=O)NCCC(=O)NCC3CCCO3)ccc2n(C)c1=O (configuration not stated)	none
CN(C)c1ccc(-c2nn3c(-c4ccncc4)nnc3s2)cc1	none
COC(=O)c1cc(NCc2ccc3c(c2)OCO3)ccc1N1CCOCC1	none
Cn1c(=O)[nH]c(=O)c2c1nc(N1CCCCC1)n2CCCSc1nc2ccccc2s1	none
CCOc1ccc2[nH]c(=O)c(CN(CC3COCCO3)C(=O)c3ccco3)cc2c1 (configuration not stated)	Fluor 339 460 4.03 (not shown: Spn DPM-DC inh)
O=C(NCCC1=CCCCC1)C1COc2ccccc2O1 (configuration not stated)	none
CCCOc1ccccc1C1NC(=O)NC(C)=C1C(=O)OCCOCC (configuration not stated)	none
CC(C)OC(=O)C1C(=O)CC(C)(O)C(C(=O)OC(C)C)C1c1cccnc1 (configuration not stated)	PMK inhibit 27
COc1ncnc2c1oc1nc(C(C)C)c3c(c12)CC(C)(C)OC3	none
Cc1ccc2c(c1)c1c(n2CC(O)Cn2c(C)nc3ccccc32)C(=O)CCC1 (configuration not stated)	Fluor 339 460 2 (not shown: Spn DPM-DC inh)
CCCc1ccc2c(N)c(C#N)sc2n1	Fluor 339 460 2.1 (not shown: Spn DPM-DC inh)
Clc1cccc(Nc2ncnc3c2cnn3-c2ccccc2)c1	Fluor 339 460 2.1
CCn1c2ccccc2c2nnc(SCC(=O)Nc3ncccn3)nc21	none
Cc1cc(C)n2c(Br)c(CSc3nc4ccccc4o3)nc2n1	Fluor 339 460 2.6
